Screens from PubChem BioAssay.
In the library only some 4.5% were active in any assay of this set; here they are far more common.
EBNA-1 inhibitor – blocks EBNA-1 binding to DNA. 300,000 tested, 0.34% active. inhibition, % at 14.8 µM. EBNA-1 DNA binding, fluorescence polarization; in the data active = inhibition above about 28%
Rpn11 block – Rpn11 (human) deubiquitinase inhibition | O00487 | human 26S proteasome, Ub4-pepOG fluorescence polarization; 20S core pre-blocked with epoxomicin | inhibition, % at 20 µM | 360,000 tested, 0.59% active | AID 588493;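 active = inhibition at 20 µM, scaled to each plate's controls, above about 33%, limit read from the data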
NR3A LBD binder – modulators (binders) of human NR3A ligand-binding domain; NR3A LBD differential scanning fluorimetry, Tm shift; 0% = protein alone, 100% = glycine-bound protein; Tm shift relative to glycine control, % at 25 µM; 340,000 tested, 2.5% active; AID 1259313;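 active = melting temperature shift of at least 10% of the positive control shift, at one fixed dose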
dFosB act – activators of mouse delta FosB homodimer. P13346. purified delta FosB, TAMRA-CDK5 oligo fluorescence polarization; percent of positive-control signal above neutral wells. activation, % at 25 µM. 340,000 tested, 0.99% active. AID 493131;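 active = mean activation above about 17%, with every replicate also reaching it, limit read from the data, passing the limit was not always enough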
TPT1 inh – C. albicans TPT1 enzyme inhibition; recombinant caTPT1, FP RNA substrate dephosphorylation; inhibition, % at 5 µM; 300,000 tested, 0.81% active;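 active = inhibition above the mean of all tested compounds plus 3 SD, set per screening campaign, cut at about 24% in these data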;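 also: plate controls were DMSO alone for no effect and ferristatin control at 100 nM for full effect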
ZTA DNA inh – blocks Epstein-Barr virus ZTA, an EBNA-1 counter-screen; P03206; ZTA-DNA binding, fluorescence polarization; inhibition, % at 11 µM; 320,000 tested, 0.15% active; AID 2234; in the data active = inhibition above about 33%
Target sequence (P03206 whole entry, looked up): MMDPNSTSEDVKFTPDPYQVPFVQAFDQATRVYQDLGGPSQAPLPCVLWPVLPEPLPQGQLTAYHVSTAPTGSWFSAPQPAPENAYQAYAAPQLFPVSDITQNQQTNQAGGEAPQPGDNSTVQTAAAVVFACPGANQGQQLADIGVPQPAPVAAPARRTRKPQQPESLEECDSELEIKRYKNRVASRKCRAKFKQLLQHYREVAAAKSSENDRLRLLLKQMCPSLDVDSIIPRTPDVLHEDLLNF
The depositor's hits bear a star; . = no result given; + = active, no number.

SMILES	EBNA-1 inhibitor	Rpn11 block	NR3A LBD binder	dFosB act	TPT1 inh	ZTA DNA inh
CCN(CC)c1ccc(C=Nc2ccc(N(C)C)cc2)c(O)c1	+	.	0.8	-13.5	6.5	+
Nc1[nH]n(-c2ccccc2)c(=O)c1N=Nc1ccc2ncsc2c1	-16.2	2.6	13.8*	-10.1	3.7	-33.1
Cc1ccc(C)c(NC(=O)CN(C)C(=O)c2cccc(S(=O)(=O)N3CCCC3)c2)c1	.	-3.9	-1.6	-2.8	.	.
N#Cc1c(N)n(-c2ccccc2)c(=O)c2cc([N+](=O)[O-])ccc12	-1.8	3.4	25.1*	9.4	-3.7	5.1
CCOC(=O)c1nc(Nc2cc(Cl)ccc2OC)c2ccccc2n1	13.3	14.4	10.0*	-15.2	-0.2	10.8
Cc1ccccc1NC(=O)Nc1nc2ccc(S(C)(=O)=O)cc2s1	154.6*	-2.0	9.7	2.8	-4.2	38.2*
O=C(O)CN1C(=O)C2C3CC(C2C1=O)C1C(c2ccc(F)cc2)c2sc(=O)[nH]c2SC31 (stereo unspecified)	18.8	1.0	-1.9	-5.0	-1.0	-7.0
Cc1ccc(Nc2nc(-c3cccnc3)nc3ccccc23)cc1	-7.7	7.8	-2.3	-0.1	-1.6	-0.1
CCN(CC)c1ccc(C=Nc2ccccc2)c(O)c1	3.9	6.2	-1.7	-4.7	14.0	4.9
Nc1cc(Cl)cc2c1-c1ccc(Cl)cc1C2	.	7.3	23.1*	0.1	.	.
COc1ccc(C2CC(c3cccc(Br)c3)=NN2c2ccc(S(N)(=O)=O)cc2)cc1 (stereo unspecified)	.	32.4	27.0*	-4.8	.	.
O=C(O)c1ccccc1Cc1ccc2c(c1)CCCC2	.	2.4	-0.8	-4.3	.	.
O=C1C2C3C=CC(CC3)C2C(=O)N1/N=C/c1ccc(O)cc1 (stereo unspecified)	-7.9	-3.0	-0.1	-0.1	-3.6	-6.7
CC(Nc1nc(-c2ccccc2O)nc2ccccc12)c1ccccc1 (stereo unspecified)	0.1	8.4	22.0*	1.1	-1.4	19.3
CN(CC(=O)Nc1cccc(F)c1)C(=O)c1cn(-c2ccccc2)nc1-c1ccc(F)cc1	.	2.1	35.0*	1.7	.	10.6
COC(=O)c1ccc(NC(=O)Nc2cccc(F)c2)cc1	-7.1	4.1	29.8*	-5.6	-2.7	-13.0
COc1ccc2oc(=O)c(-c3csc(Nc4ccc(O)cc4)n3)cc2c1	1.2	1.8	11.2*	-3.6	2.5	-14.0
Cc1noc(NS(=O)(=O)c2ccc(NC(=O)Nc3ccc(Cl)c(Cl)c3)cc2)c1C	-15.9	-1.6	35.9*	3.8	2.2	1.8
CC(=O)Nc1ccc(Nc2nc3ccccc3nc2NS(=O)(=O)c2ccc(Cl)c([N+](=O)[O-])c2)cc1	.	-1.5	23.8*	-18.6	.	.
Cc1ccc(-c2c(C(=O)N/N=C/c3c[nH]c4ccccc34)nnn2-c2nonc2N)cc1	10.2	-4.1	26.0*	7.2	1.4	7.8
COc1ccc2cc3cc(C(=O)Nc4cc(OC)c(OC)c(OC)c4)oc3nc2c1	10.6	-0.6	0.2	0.1	-2.4	17.1
CC(=O)N/C(=C\c1cccc([N+](=O)[O-])c1)C(=O)NC1CCCCC1	2.0	-6.4	11.2*	1.6	-5.1	-6.3
COc1cccc(C(=O)Nc2cccc(NC(=O)c3cccs3)c2)c1	11.2	3.2	16.6*	-7.0	-6.2	-11.4
NC(=O)c1cc(S(=O)(=O)Nc2ccccc2)cs1	5.8	-5.7	0.5	4.3	-2.8	-1.6
CS(=O)(=O)c1ccc(S(=O)(=O)N2CCC(CO)(CCCc3ccccc3)CC2)cc1	0.9	1.6	-2.5	-9.7	-0.9	1.8
Cc1onc(-c2ccccc2Cl)c1C(N)=O	-0.7	2.5	-3.8	-2.1	-3.1	-5.7
COc1cc(OC)cc(-c2cc(N)n(S(=O)(=O)Cc3ccccc3)n2)c1	9.7	0.2	-11.2	-9.6	-1.5	7.7
CN1CCCC1CCNc1ccc2c(=O)c3ccccc3oc2c1 (stereo unspecified)	0.4	-6.5	1.4	7.4	-4.6	-10.1
